# Screens deposited in PubChem by National Center for Advancing Translational Sciences (NCATS).
# HT1080 IDH1KD tx – kills HT-1080 cells with IDH1 knockdown; Potency, µM (titrated, usually from 46.1 µM), for the others: at the highest dose activity, negative = toxicity, most hits filed as cytotoxic; HT-1080 IDH1 knockdown viability, ATP luminescence, 48 h; actives 2% (n = 360,000); AID 686971;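 also: potency is read from the fitted curve at half-maximal effect; 0% = DMSO wells and -100% = cell-free medium wells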
#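 Luminescent ATP read-out (CellTiter-Glo, 10 min at room temperature) after 48 h compound exposure at 37 °C gave viability of IDH1-knockdown HT-1080 cells. Activity was normalised to DMSO and cell-free wells, then fitted as concentration-response curves.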
# ELG1 repair inh – inhibitors of ELG1-dependent DNA repair in HEK293T cells. HEK293T ELG1-luciferase reporter, luminescence, 16 h; DNA damage induced by 5-fluorouridine. Potency, µM (titrated, usually from 46.1 µM), for the others: top-dose activity change, negative = inhibition, most hits filed as inhibitors. actives 2.3% (n = 330,000). AID 504467; also: potency is read from the fitted curve at half-maximal effect; nearly all actives have a fitted effect of over 55% in size
#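 HEK293T cells expressing luciferase-tagged ELG1 (2,000/well) received 5-Fluorouridine plus compound or DMSO for 16 hr at 37 °C. Luciferase was read by ONE-Glo luminescence after 30 min at room temperature.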
# DT40 TDP1 no CPT – qHTS for Inhibitors of human tyrosyl-DNA phosphodiesterase 1 (TDP1): qHTS in cells in absence of CPT; DT40 Tdp1-/- hTDP1 cells, no CPT, ATP luminescence, 48 h; Potency, µM (highest dose often 46.2 µM), for the others: top-dose activity change, negative = growth inhibition, most hits filed as inhibitors; actives 15% (n = 420,000); also: potency is read from the fitted curve at half-maximal effect; nearly all actives have a fitted effect of over 55% in size
#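 Chicken DT40 Tdp1-/- cells stably complemented with human TDP1 were seeded at 400 cells/well with DMSO in place of 20 nM camptothecin. After compound pinning, cells grew at least 48 hr at 37 °C; viability read by CellTiter-Glo luminescence.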
# IL1B secr inh – inflammasome signaling inhibition, IL-1 beta readout; actives 4.7% (n = 360,000); THP-1 LPS/ATP IL-1B secretion, AlphaLISA, 16 h; stronger effect = lower value; activity change, % at 57.5 µM; in the data active = activity change below about -50%; inconclusive = mostly about -30% to -49%
#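 THP-1 cells pretreated 1 hr with compounds (up to 57.5 uM final), then stimulated with LPS (250 ng/mL final) plus ATP (1.25 mM final); secreted IL-1B measured by AlphaLISA after 16 hr, decreased signal indicating inhibition.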
# HT1080NT lethal – kills 2HG-producing HT-1080-NT fibrosarcoma cells; Potency, µM (top dose mostly 46.1 µM), for inactives: at the top dose activity, negative = less viability, most hits filed as cytotoxic; HT-1080-NT fibrosarcoma viability, CellTiter-Glo ATP luminescence, 48 h; actives 1.6% (n = 360,000);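 also: NT is the 2HG producing partner of a matched IDH1 knockdown line; potency is read from the fitted curve at half-maximal effect; 0% = DMSO-treated cells and -100% = media-only wells without cells; nearly all actives have a fitted effect of over 55% in size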
#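 Read-out is CellTiter-Glo luminescence after 10 minutes at room temperature, following 48 hours' compound treatment of HT-1080-NT cells (750 cells/well, RPMI, 5% FBS, 37 degrees C).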
# TDP1 cell CPT – growth inhibition of DT40 Tdp1-/-;hTDP1 cells with camptothecin (screen for TDP1 inhibitors); chicken DT40 Tdp1-/-;hTDP1 cells + 20 nM CPT, ATP luminescence, 48 h; Potency, µM (titrated, usually from 46.2 µM), inactives show top-dose activity change, negative = growth inhibition, usual class: inhibitors; actives 12% (n = 420,000); AID 686979; also: potency is read from the fitted curve at half-maximal effect; nearly all actives have a fitted effect of over 55% in size
#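 Chicken DT40 Tdp1-/- cells complemented with human TDP1, 400 cells/well, exposed to compounds plus 20 nM camptothecin for at least 48 h at 37 C; viability read as ATP content by CellTiter-Glo luminescence.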
# * = called active by the depositor; ? = inconclusive; . = no result shown; [ ] = another dose, or the depositor's remark. Sampled rows, rich in hits. Any-hit rate of the full collection: about 19%. Unless noted, calls follow the shape of the dose curve; as a rule, active = well fitted curve in the direction sought with a large enough effect; inconclusive = small, poorly fitted or top-dose-only effect, or another doubt; inactive = no such curve, though single readings can be large; an effect the other way counts as inactive or inconclusive. Unless noted, % is scaled to controls: 0 for no effect and ±100 for the full control effect.
SMILES,HT1080 IDH1KD tx,ELG1 repair inh,DT40 TDP1 no CPT,IL1B secr inh,HT1080NT lethal,TDP1 cell CPT
COC(=O)CSc1cccc2c1C(=O)CC2c1ccccc1 (stereo not drawn),4.5%,7.1%,-5.6%,-11.7,0.0%,6.3%
CN(CC(=O)Nc1ccc(Cl)c(C(F)(F)F)c1)C(=O)C1CCC1,2.7%,-1.3%,?,-5.7,-1.6%,?
COc1ccc(S(=O)(=O)N(C)c2ccc(C(=O)N3CCOCC3)cc2)cc1,3.0%,1.4%,?,-13.5,1.2%,-21.2%
O=C(Nc1ncc(Cc2ccc(Cl)cc2)s1)c1ccc2c(c1)CC(c1ccccc1)OC2=O (stereo not drawn),.,.,7.31µM*,.,.,4.61µM*
NC(=O)c1ccc(NC(=O)COC(=O)CCC2CCCC2)cc1,7.2%,.,-26.8%,-26.8,6.7%,4.2%
CCC(C(=O)N1CCN(Cc2ccc3c(c2)OCO3)CC1)n1c(=O)[nH]c2ccccc2c1=O (stereo not drawn),-1.6%,7.7%,10.3%,-3.8,-1.5%,0.4%
O=C(NNC(=O)c1ccc2ccccc2n1)c1ccc(O)cc1,-27.6%,15.7%,?,0.0,-17.8%,?
CCCC(=O)N(C1CC(C)C(C#N)(C#N)C1(C#N)C#N)N(C)C (stereo not drawn),?,?,2.31µM*,-100.7*,?,1.3µM*
CCCOc1ccc(C(=O)Nc2ccc3oc(-c4ccc(N(C)C)cc4)nc3c2)cc1,.,.,-21.7%,.,.,-6.0%
CC1CN(C=O)CC(C)N1CCN1C(C)CN(C=O)CC1C (stereo not drawn),-0.8%,.,-2.4%,4.2,-2.5%,7.2%
Cc1ccc(S(=O)(=O)Nc2ccc(-n3cnnn3)cc2)cc1,-5.2%,14.9%,-37.1%,-2.1,-12.3%,-12.5%
Cc1nc(SCC(=O)Nc2ccc3c(c2)OCO3)c(C#N)c2c1CCCC2,-6.2%,2.9%,18.4µM*,-22.4,-0.9%,20.6µM*
CC(C)(C)[C@@H]1C=C(C(=O)N2CCN(Cc3ccccc3)CC2)O[C@H](OCc2ccc(CO)cc2)C1,-5.0%,-8.2%,?,-2.5,-2.0%,13µM*
COc1ccc(C(C)=O)cc1COc1cccnc1[N+](=O)[O-],?,?,16.4µM*,-2.4,-20.3%,?
Cc1onc(-c2ccccc2Cl)c1C(=O)N(Cc1ccccc1)C(C)C,-18.9%,?,?,24.3,-19.2%,?
CN(C)c1nc(N)c2nccnc2n1,1.8%,.,-7.8%,0.0,-1.9%,-10.5%
COC(=O)c1ccc(Cl)cc1NC(=O)Nc1nnc(N(C)Cc2ccccc2)s1,.,.,-21.5%,.,.,-21.3%
CC(=O)N1CCN(C)CC1,.,.,-5.9%,.,.,-4.7%
Cc1cccc(/C=C/c2onc(C)c2[N+](=O)[O-])n1,6.51µM*,.,2.59µM*,-96.7*,?,2.59µM*
Cc1ccc(C)c(Cn2c(O)c(N=NC(=S)Nc3ccccc3F)c3ccccc32)c1,8.0%,?,2.91µM*,-8.4,0.7%,5.17µM*
CCCCCn1c(=O)[nH]c2cc(C(=O)NCc3ccc(C)cc3)ccc2c1=O,.,.,-6.9%,.,.,-14.3%
Cc1cc2c3c(c1)C(C)CC(C)(C)N3C(=O)C2=O (stereo not drawn),-11.0%,-11.4%,?,-2.0,-4.7%,23.1µM*
COC(=O)[C@@]12C[C@@H](CC(=O)N3CCCC3)C(=O)N(Cc3ccc4c(c3)OCO4)C1=CCC(C)(C)C2,2.9%,.,?,-23.7,5.1%,?
CCCCC(O)(c1ccc(OC)cc1)C(CN1CCOCC1)c1ccccc1 (stereo not drawn),?,?,23.1µM*,?,?,18.4µM*
O=C(Nc1ccccc1)Nc1cc([N+](=O)[O-])ccc1F,5.1%,-14.5%,?,-5.5,11.6%,-0.2%
SMILES,HT1080 IDH1KD tx,ELG1 repair inh,DT40 TDP1 no CPT,IL1B secr inh,HT1080NT lethal,TDP1 cell CPT
CC(C)(C)c1cc(C(=O)N/N=C/c2ccc(F)cc2)n(-c2ccccc2)n1,10.5%,-1.9%,23.1µM*,10.6,-1.2%,18.4µM*
CC(=O)Nc1ccc(NC(=O)C2Cc3c(-c4cccc(C(C)=O)c4)ccnc3O2)cc1 (stereo not drawn),-0.7%,.,-19.4%,30.4,-1.1%,2.5%
CCC(CC)C(=O)N(C)c1c(C)nc2c(OCc3ccc(Cl)cc3)cccn12,?,.,?,10.6,?,8.2µM*
O=C1CCCCCN1Sc1ccccc1,-14.6%,-12.5%,5.17µM*,-101.3*,-26.5%,5.8µM*
CCC(=O)Nc1nc(C)c(-c2csc(Nc3ccccn3)n2)s1,?,-26.6%,?,-96.0*,?,?
O=C(c1ccc2c(c1)N(Cc1cccc(Cl)c1)C(=O)c1ccccc1S2(=O)=O)N1CCN(c2cccc(C(F)(F)F)c2)CC1,.,.,?,.,.,-27.4%
CC(C)N1CCc2c(sc(NC(=O)c3nc4ccccc4s3)c2C(N)=O)C1,-28.1%,0.6%,20.6µM*,-9.7,?,13µM*
CC(C)N1CCN(Cc2coc3ccccc3c2=O)CC1CCO (stereo not drawn),2.3%,-0.5%,3.2%,-1.3,-3.8%,-11.6%
CCCCCCCC/C=C\CCCCCCCCOC[C@H](COP(=O)([O-])OCC[N+](C)(C)C)OC(C)=O,.,.,1.9%[4.12 µM],.,.,6.5%[4.12 µM]
CCCC[N+](CC#CCO)(CC#Cc1ccccc1)CCCC,-18.0%,-14.9%,9.2µM*,-14.0,-7.3%,?
CC1CC(C)CN(C(=O)c2ccc(CSc3nc4ccncc4[nH]3)cc2)C1 (stereo not drawn),-1.0%,-12.2%,11.6µM*,3.0,12.9%,?
CC(=O)N1CCN(c2ccc(NC(=O)c3ccccc3)cc2)CC1,16.7%,?,-7.0%,2.7,3.1%,6.3%
COc1ccc(NC(=S)N2CCN(Cc3ccco3)CC2)c(OC)c1,-3.9%,?,13µM*,0.0,-1.0%,?
Cc1nc2nc(NC(=O)c3ccc(Cl)cc3)[nH]n2c(=O)c1Cc1ccccc1,.,.,-5.7%,.,.,-0.2%
COc1ccc(CCNc2nc(SCc3ccc(F)cc3)nc3ccccc23)cc1OC,.,.,7.31µM*,.,.,7.31µM*
